Laboratory results as given in PubChem BioAssay (EPA / NIEHS).
Several values for one entry are separate records, joined by “and”; a condition that tells them apart may be missing. Identical values can stand only once. Where a structure was tested more than once in an assay, its records may differ in their call. Activity calls are given as the source filed them. The calls were made as follows: active = hit-call score of the fitted dose curve at least 0.9, where 1 is the maximum; inactive = score below 0.9.

What follows are compounds tested on Matrix Metallopeptidase 1 (MMP1), MMP1 (gene 4312) (assay: BSK_BE3C_MMP1: BioMAP Diversity Plus: BE3C Assay for Matrix Metallopeptidase 1 (MMP1) Biomarker Activity (AID 2283024)). Conditions: primary human bronchial epithelial cells; actives raise or lower the signal.
Method: BSK_BE3C is a cell-based, multiplexed-readout assay that uses bronchial epithelial cell, a human lung primary cell, with measurements taken at 24 hours after chemical dosing in a 96-well plate.BSK_BE3C_MMP1 is an assay component measured in the BSK_BE3C assay. It measures MMP-1 antibody related to regulation of gene expression using ELISA technology.Data from the assay component BSK_BE3C_MMP1 was analyzed into 1 assay endpoint. This assay endpoint, BSK_BE3C_MMP1, was analyzed with bidirectional fitting relative to DMSO as the negative control and baseline of activity. Using a type of binding reporter, gain or loss-of-signal activity can be used to understand changes in the signaling as they relate to the gene MMP1. Furthermore, this assay endpoint can be referred to as a primary readout, because this assay has produced multiple assay endpoints where this one serves a signaling function. To generalize the intended target to other relatable targets, this assay endpoint is annotated to the protease intended target family, where the subfamily is matrix metalloproteinase.
The levels of cell surface (or secreted, indicated by the prefix "s") biomarker endpoints were measured by ELISA. Overt cytotoxicity to cells in confluent adherent cultures (all systems other than the BT system) was assessed by measuring total protein levels using sulforhodamine B (SRB) staining in parallel cultures at the time of biomarker measurements, indicated as SRB endpoints. For proliferation assays for adherent cell types, individual cell types are cultured at sub-confluence and relative cell numbers quantified by SRB staining at time points optimized for each system (48 h: 3C and CASM3C systems; 72 h: BT and HDF3CGF systems; 96 h: SAg system). SRB was performed by staining cells with 0.1% SRB after fixation with 10% TCA and reading wells at 560 nm.Viability and proliferation of PBMC (T cells) was quantified by Alamar Blue reduction for the SAg and BT systems. For PBMC viability (referred to as PBMC Cytotoxicity within the assay endpoint names), cells were plated (75,000/well in a 96-well plate) and then chemical samples added for 1 h before addition of activators, SEB and TSST-1 (20 ng/mL final concentration each). Cells were incubated for 90 h. Then, Alamar Blue (20 uL/well) (Invitrogen, Cat DAL1100) was added for 6 h, and the plates were read with a fluorescence microplate reader at 546/580 nm (excitation/emission). For PBMC proliferation, cells were plated and activated as above but incubated for only 16 h prior to addition of Alamar Blue. Plates were read after 6 h.

outcome, inactive:
N=C(N)c1ccc(OCCCCCOc2ccc(C(=N)N)cc2)cc1
O=C(NCc1ncc(C(F)(F)F)cc1Cl)c1c(Cl)cccc1Cl
O=C(O)CCC(F)(F)C(F)(F)C(F)(F)C(F)(F)C(F)(F)C(F)(F)F
C=CC(=O)OCCC(F)(F)C(F)(F)C(F)(F)C(F)(F)C(F)(F)C(F)(F)C(F)(F)C(F)(F)F
O=P(O)(O)CCC(F)(F)C(F)(F)C(F)(F)C(F)(F)C(F)(F)C(F)(F)C(F)(F)C(F)(F)F
Cc1ccc(C(=O)c2ccccc2)cc1
Cc1[nH]nc2c1N=C(c1ccccc1Cl)c1cc([N+](=O)[O-])ccc1N2
C=CC(C)(CCC=C(C)C)OC(C)=O (stereo not given)
Oc1c(Cl)cc(Cl)cc1Sc1cc(Cl)cc(Cl)c1O
CCCCC=O
O=P(O)(O)CCC(F)(F)C(F)(F)C(F)(F)C(F)(F)C(F)(F)C(F)(F)F
CCOC(=O)CN[C@@H](C(=O)N1CC[C@H]1C(=O)NCc1ccc(/C(N)=N/O)cc1)C1CCCCC1
CCC(C)c1ccccc1O (stereo not given)
COCN(COC)c1nc(N(COC)COC)nc(N(COC)COC)n1
O=C(c1ccccc1)c1ccccc1
COC1=CC(=O)C[C@@H](C)[C@]12Oc1c(Cl)c(OC)cc(OC)c1C2=O
CCCCC(CC)C(=O)O (stereo not given)
CCCCCCCCCCCC
Cc1cccc2c1ccc1ccccc12
CCCCCCCCCCCCOS(=O)(=O)O
O=S(=O)(O)C(F)(F)C(F)(F)C(F)(F)C(F)(F)C(F)(F)C(F)(F)C(F)(F)C(F)(F)C(F)(F)C(F)(F)F
OCC(F)(F)C(F)(F)C(F)(F)C(F)(F)C(F)(F)C(F)(F)C(F)(F)C(F)(F)C(F)(F)C(F)(F)C(F)(F)F
COc1cc(OC)nc(NC(=O)NS(=O)(=O)Nc2ccccc2C(=O)N(C)C)n1
O=C1c2ccc(O)c(O)c2C(=O)c2c(O)ccc(O)c21
Oc1cc2ccccc2cc1O
CN(C)CCOC(c1ccccc1)c1ccccc1
Cc1ccc(N=Nc2c(O)ccc3ccccc23)c(C)c1
O=C(NO)c1ccccc1

AC50, active:
O=C(O)CCC(F)(F)C(F)(F)C(F)(F)C(F)(F)C(F)(F)C(F)(F)F 7.99 µM
O=C1OC2(c3ccccc31)c1cc(I)c(O)c(I)c1Oc1c2cc(I)c(O)c1I 3.22 µM
O=P(O)(O)CCC(F)(F)C(F)(F)C(F)(F)C(F)(F)C(F)(F)C(F)(F)C(F)(F)C(F)(F)F 11.5 µM
O=C(O)C(F)(F)OC(F)(F)C(F)(F)OC(F)(F)C(F)(F)OC(F)(F)C(F)(F)C(F)(F)C(F)(F)F 5.81 µM and 5.41 µM
C=CC(=C)CC/C=C(\C)CCC=C(C)C 0.00695 µM
C=COC(=O)C(C)(C)CCCCCC 3.97 µM
O=P(O)(O)CCC(F)(F)C(F)(F)C(F)(F)C(F)(F)C(F)(F)C(F)(F)F 40 µM
O=C(CC(=O)C(F)(F)C(F)(F)C(F)(F)F)c1cccs1 43.6 µM and 45.2 µM
CCCCCCCCCCCCCCCCCC[N+](C)(C)Cc1ccccc1 10 µM
NC(=NCCCCCCN=C(N)/N=C(\N)Nc1ccc(Cl)cc1)/N=C(\N)Nc1ccc(Cl)cc1 3.14 µM
O=S(=O)(O)C(F)(F)C(F)(F)C(F)(F)C(F)(F)C(F)(F)C(F)(F)C(F)(F)C(F)(F)C(F)(F)C(F)(F)F 3.54 µM
CS(=O)(=O)c1ccc([C@@H](CC2CCCC2)C(=O)Nc2cnccn2)cc1Cl 9.05 µM
